# PubChem BioAssay AID2524 (Sanford-Burnham Center for Chemical Genomics, 2010)
# About 540 (0.16%) of roughly 330,000 compounds were called active.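 The calls were made as follows: active = activation factor of the enzyme at least 2-fold when tested at 20 µM; inactive = the rest.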 The sample as a whole holds a higher share of actives than the screen did.
# Target: Intestinal-type alkaline phosphatase (Homo sapiens) (UniProt P09923)
# Test: human IAP activators, primary screen, biochemical, luminescence, uHTS (AID 2524)
# Conditions: purified human IAP, CDP-Star luminescence, 30 min; at 10 µM; hits give high values; 1 = vehicle-only enzyme, 0 = enzyme-free background
# Chain of Intestinal-type alkaline phosphatase (Homo sapiens) (P09923 whole entry, looked up): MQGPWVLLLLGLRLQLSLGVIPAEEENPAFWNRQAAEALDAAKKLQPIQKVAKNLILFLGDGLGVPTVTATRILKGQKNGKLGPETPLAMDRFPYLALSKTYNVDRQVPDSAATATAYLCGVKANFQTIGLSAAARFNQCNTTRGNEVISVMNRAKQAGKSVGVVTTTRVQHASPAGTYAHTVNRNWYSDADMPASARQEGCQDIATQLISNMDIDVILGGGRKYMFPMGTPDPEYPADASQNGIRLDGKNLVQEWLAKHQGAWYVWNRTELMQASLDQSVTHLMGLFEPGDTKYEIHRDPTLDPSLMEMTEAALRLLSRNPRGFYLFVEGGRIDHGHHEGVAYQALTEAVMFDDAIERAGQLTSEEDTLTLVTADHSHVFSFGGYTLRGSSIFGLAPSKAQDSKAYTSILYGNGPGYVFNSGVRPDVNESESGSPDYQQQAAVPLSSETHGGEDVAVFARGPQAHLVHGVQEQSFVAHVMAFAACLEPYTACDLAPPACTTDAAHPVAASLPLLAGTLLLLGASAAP
row,SMILES,activation factor
1,OC(COc1ccc(CN2CCSCC2)cc1)CN1CCCCC1 (centres undefined),1.12 (inactive)
2,CN(C)c1cccc(C(=O)N2CCC(n3nccc3NC(=O)C3CCOC3)CC2)c1 (centres undefined),1.28 (inactive)
3,CC(=O)NCCc1ccc(S(=O)(=O)Nc2ccc(C)c(S(=O)(=O)N3CCOCC3)c2)cc1,0.976 (inactive)
4,Cn1c(=O)c2sccc2n(Cc2ccc(Br)cc2)c1=O,0.619 (inactive)
5,COc1cccc2cc(C(C)N(CCCN3CCOCC3)C(=O)Nc3ccc(Cl)cc3)oc12 (centres undefined),1.05 (inactive)
6,Cc1ccc(CNC(=O)c2ccccc2CCc2ccccc2)cc1,0.921 (inactive)
7,COc1cc(S(=O)(=O)Nc2ncn[nH]2)ccc1Cl,0.999 (inactive)
8,CCCc1cc(=O)[nH]c(SCC(=O)Nc2ccc(C(=O)Nc3ccccc3OC)cc2)n1,1.04 (inactive)
9,Cc1ccc(C)c(CN2CCC(CNC(=O)Nc3ccc(C)c(F)c3)CC2)c1,1.49 (inactive)
10,Cc1cnc(NC(=O)Cn2cnc3c2c(=O)n(C)c(=O)n3C)s1,1 (inactive)
11,O=C(CNCCC1=CCCCC1)Nc1ccccc1N1CCCCCC1,1.04 (inactive)
12,CCCCc1c(O)nc2n(c1=O)CCS2,0.971 (inactive)
13,CN1C(=O)C2(OCCCO2)c2cc(Cl)ccc21,0.939 (inactive)
14,O=C(COc1ccc2c(C(F)(F)F)cc(=O)oc2c1)Nc1ccc2c(c1)OCCO2,1.02 (inactive)
15,COC(=O)[C@]1(CC(C)C)N[C@H](c2ccc(SC3CCCCC3)cc2)[C@@H]2C(=O)N(C)C(=O)[C@@H]21,0.874 (inactive)
16,Cn1c(N)c(C(=O)COC(=O)C23CC4CC(CC(C4)C2)C3)c(=O)n(C)c1=O,0.895 (inactive)
17,COc1ccc(CCC(C)N2CCc3ccccc3C2)cc1 (centres undefined),0.983 (inactive)
18,CN(C)NC(=O)c1csnc1-c1c(Cl)cccc1Cl,1.14 (inactive)
19,COc1cccc(-c2cccc(NC(=O)C3CCN(C4CCC4)CC3)c2)c1,1.23 (inactive)
20,NS(=O)(=O)c1cccc(NC(=O)COC(=O)c2cc([N+](=O)[O-])ccc2N2CCCC2)c1,0.907 (inactive)
21,Cc1cccc(C(=O)N[C@H](C(=O)NCc2cccs2)C(C)C)c1,1.11 (inactive)
22,C/C(=N\OC(=O)c1ccccc1)c1c(C)nc2cc(C)ccn12,1.06 (inactive)
23,Cn1c(=O)c2c(nc(NCCc3ccccc3)n2Cc2ccccc2)n(C)c1=O,0.914 (inactive)
24,CC(C)(C)NC(=O)C(=O)NCc1ccncc1,1.09 (inactive)

row,SMILES,activation factor
1,O=C(NNC(=S)NCc1ccccc1)c1ccc(OC(F)F)cc1,0.898 (inactive)
2,Nc1ncnc2c1ncn2[C@@H]1O[C@H](CNCc2cccn2-c2nccs2)[C@@H](O)[C@H]1O,0.901 (inactive)
3,CCCCCC1CC(COc2ccccc2)OC1=O (centres undefined),0.9 (inactive)
4,O=C(Nc1cccc(-c2cccc(Cl)c2)c1)C1CCN(C2CCC2)CC1,4.26 (active)
5,COc1ccc(/C=N/NC(=O)c2ccncc2)cc1CN1CCCc2ccccc21,1.06 (inactive)
6,Cc1ccccc1N1C(=O)C(Oc2ccc(Cl)cc2)C1CNCC1CCCO1 (centres undefined),0.957 (inactive)
7,CC(C)CC(=O)Nc1nnc(S(=O)(=O)N(C)c2ccc(Cl)cc2)s1,0.968 (inactive)
8,O=C(Nc1sc2c(c1-c1nc3ccccc3[nH]1)CCCC2)C1CC1,1.06 (inactive)
9,CCCCN(CC(=O)NC(C)(C)C)C(=O)C(=O)Nc1ccc2c(c1)OCCO2,1.04 (inactive)
10,COc1ccccc1N(C)S(=O)(=O)c1ccc(C(=O)N2CCC(C(N)=O)CC2)cc1,0.887 (inactive)
11,C1CC1Cc1noc(CN2CCN(CC3CC3)CC2)n1,1.06 (inactive)
12,Cc1cc(C)cc(N(CC(=O)Nc2c(C)n(C)n(-c3ccccc3)c2=O)S(C)(=O)=O)c1,0.988 (inactive)
13,Cc1cnc(C(=O)OCC(=O)Nc2ccc(Cl)cc2Cl)cn1,1.07 (inactive)
14,COc1cc(NC(=O)COC(=O)c2cnc(C)cn2)c(C)cc1[N+](=O)[O-],2.53 (active)
15,O=C(NCc1ccccc1Cl)c1ccc2c(=O)n(CC3CCCO3)c(=S)[nH]c2c1 (centres undefined),0.824 (inactive)
16,CCCCCCCCc1c(O)nc(-n2[nH]c(C)c(CCO)c2=O)[nH]c1=O,2.2 (active)
17,CCOC(=O)C1CCN(C(=O)Nc2cccc(OC)c2)CC1,1.01 (inactive)
18,COc1cc(/C=N\NC(=O)C2C(=O)NCC2c2ccccc2)cc(OC)c1O (centres undefined),0.911 (inactive)
19,Cc1ccccc1C(=O)NCC(c1ccco1)N1CCc2ccccc21 (centres undefined),0.802 (inactive)
20,O=C(NC(=S)Nc1ccccc1C(=O)O)c1ccc(-c2ccc(Br)cc2)o1,0.945 (inactive)
21,C[C@H](NC(=O)c1[nH]cnc1C(=O)Nc1nccs1)c1ccccc1,2.51 (active)
22,O=S(=O)(c1ccc(F)cc1)N1CC=C(c2ccccc2)CC1,1.01 (inactive)
23,O=C(NCC(=O)N1CCC2(CC1)NCCc1[nH]cnc12)c1ccc(Br)cc1,1.11 (inactive)
24,CCc1ccc(S(=O)(=O)Nc2ccc(C)c(NS(C)(=O)=O)c2)cc1,0.919 (inactive)

row,SMILES,activation factor
1,O=C(c1ccc(Br)o1)N(c1ccccn1)C1CCCCC1,1.04 (inactive)
2,O=C(CN1CCC(NC(=O)Nc2ccccc2)CC1)Nc1cccc([N+](=O)[O-])c1,0.94 (inactive)
3,COc1ccc(C(=O)NNC(=O)c2cc(C)[nH]n2)cc1,1.61 (inactive)
4,Cc1ccc(CNCc2ccc3c(c2)OCO3)c(C)c1,1.06 (inactive)
5,Oc1ccc2nc(Cc3ccccc3)[nH]c2c1,0.985 (inactive)
6,CCOCCCn1c(SCC(=O)Nc2cc(OC)ccc2OC)nc2ccccc2c1=O,0.95 (inactive)
7,O=C(O)CSC(NC(=O)c1cccnc1)(C(F)(F)F)C(F)(F)F,0.961 (inactive)
8,Oc1ccc(Br)cc1/C=N/Nc1ccccn1,1.22 (inactive)
9,O=C(Nc1ccccc1C(F)(F)F)N1CCCC1c1cccnc1 (centres undefined),0.942 (inactive)
10,COc1cccc(NC(=O)CN(C)C(=O)c2ccccc2CCc2ccccc2)c1,1.1 (inactive)
11,CC(C)c1ccc(NC2CCCN(C(=O)c3ccncc3)C2)cc1 (centres undefined),0.926 (inactive)
12,Cc1ccc(NC(=O)c2cc(-c3ccccc3O)n[nH]2)cc1C,2.39 (active)
13,OCCCN1c2ccccc2Nc2nnc(-c3ccccc3)cc21,2.48 (active)
14,CC(C)COC(=O)C1C2C=CC3(CN(C(C)c4ccc(Br)cc4)C(=O)C13)O2 (centres undefined),0.726 (inactive)
15,CC(=O)NC1C(Oc2ccc(C=O)cc2)OC(COC(C)=O)C(OC(C)=O)C1OC(C)=O (centres undefined),1.03 (inactive)
16,Cc1ccc(CN2CCC(n3nccc3NC(=O)CCCc3ccccc3)CC2)o1,1.13 (inactive)
17,Cc1cccc(NS(=O)(=O)c2cccc(C(=O)NNC(=O)c3ccccc3O)c2)c1,2.18 (active)
18,CC(C)n1cnc2c(NCc3ccccc3)cc(N[C@@H](CO)Cc3ccccc3)cc21,0.984 (inactive)
19,CC1CC(C)(C)n2c(O)c(N=NC(N)=S)c3cccc1c32 (centres undefined),0.927 (inactive)
20,COc1ccc(N(CC(=O)NCCSCc2cccc(Cl)c2)S(C)(=O)=O)cc1,1.4 (inactive)
21,OC1CN=C2Sc3ccccc3N2C1 (centres undefined),2.42 (active)
22,O=C(Nc1ccon1)c1nc[nH]c1C(=O)NCc1ccccc1,2.43 (active)
23,CCC(C(=O)Nc1ccc2c(c1)OCCO2)c1ccccc1 (centres undefined),0.871 (inactive)
24,COc1cc(CN2CCC(n3nccc3NC(=O)CCCc3ccccc3)CC2)ccc1O,1.47 (inactive)

row,SMILES,activation factor
1,COc1ccc(NC(=O)CC2C(=O)OCC3CCCCN32)cc1Cl (centres undefined),1.01 (inactive)
2,CC(C)Oc1ccc(CCC(=O)NNC(=S)NCc2ccccc2)cc1,2.01 (active)
3,Cc1c(NC(=O)CN(C)CC(=O)Nc2ccc(F)c(F)c2F)c(=O)n(-c2ccccc2)n1C,2.09 (active)
4,CN(CCc1ccccn1)C(=O)CCC1CCCN(Cc2ccccc2OC(F)F)C1 (centres undefined),1.17 (inactive)
5,Cn1cc(S(=O)(=O)N2CCN(c3ccc(F)cc3)CC2)c(=O)n(C)c1=O,1.04 (inactive)
6,Cc1ccc2cc(CCNC(=O)c3c(-c4ccccc4Cl)noc3C)c(=O)[nH]c2c1,0.983 (inactive)
7,O=C(COC(=O)c1ccccc1F)Nc1cc(S(=O)(=O)N2CCOCC2)ccc1N1CCCC1,1.03 (inactive)
8,CC(CCN1CCN=C1N(C)C)c1ccccc1 (centres undefined),0.995 (inactive)
9,CC(=O)Nc1ccc(NC(=O)COc2ccc(-c3ccccc3)cc2)cc1,0.914 (inactive)
10,N=c1c2c(-c3ccccc3)c(-c3ccccc3)n(Cc3ccccc3)c2ncn1CCCO,1.11 (inactive)
11,Cc1cc(=O)n2nc(N3CCCC(C(=O)NCc4cccc(Cl)c4)C3)sc2n1 (centres undefined),1.28 (inactive)
12,COc1ccc(C(=O)NNS(=O)(=O)c2ccc(C)cc2)cc1,0.935 (inactive)
13,Cc1cccc(NC(=O)CSc2nnc(CCCCCNC(=O)OC(C)(C)C)o2)c1C,0.854 (inactive)
14,CCCN(CCC)CC(O)COc1ccccc1C(=O)Nc1ccccc1 (centres undefined),0.915 (inactive)
15,Cn1cnnc1SCC(=O)Nc1ccc(N2CCOCC2)cc1,1.03 (inactive)
16,CCOc1ccc2[nH]c(C(=O)N/N=C/c3cccc(OC)c3OC)cc2c1,0.924 (inactive)
17,CSCCNC(=O)c1ccc2nc(Cc3ccccc3F)oc2c1,1.11 (inactive)
18,O=C(c1cc(COc2c(F)cccc2F)on1)N1CCSCC1,1.07 (inactive)
19,Cc1cccc(NS(=O)(=O)c2ccc(C)c(C(N)=O)c2)c1,1.05 (inactive)
20,CCOc1ccc(NC(=O)CSc2nncn2C)cc1,3.82 (active)
21,CCn1nc(NC(=O)c2ccco2)c2cc3ccc(C)cc3nc21,1.16 (inactive)
22,COc1ccc(C(=O)NNc2cc(C)nc(NNC(=O)c3ccc(OC)cc3)n2)cc1,2.25 (active)
